In all, about 330,000 compounds went through this assay and about 2,800 (0.85%) were called active. The sample holds actives, similar compounds and a random draw of the others, so the mix is not that of the screen. Unmarked numbers belong to inactive results.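 The calls were made as follows: active = mean inhibition across replicates of 60% or more, whatever share of single replicates reaches that level; inconclusive = some that reach 60%, reason not given; inactive = mean inhibition across replicates below 60%.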
assay: inhibitors of MITF-dependent TRPM1 promoter reporter, primary screen, cell-based, SK-MEL-5, single point, luciferase (AID 488899); details: SK-MEL-5 TRPM1 promoter luciferase, 24 h; at 12.5 µM; stronger effect = higher value

Row | SMILES | inhibition
1 | Cn1c(=O)c2c(n(Cc3ccccc3)c1=O)NC(=O)C2CC(=O)N1CCc2ccccc2C1 (centres undefined) | -5.67%
2 | CC1=C(C(=O)OCc2ccccc2)C(c2ccc(C(F)(F)F)cc2)NC(=O)N1CCCCCC(=O)O (centres undefined) | -6.33%
3 | O=[N+]([O-])c1cc2ccccc2nc1-c1ccccc1 | -2.83%
4 | COc1ccc2ccccc2c1/C=N/NC(=O)c1cc(C)[nH]n1 | -14.1%
5 | COc1ccc(NC(=O)N2CCCC2C(=O)NCc2ccccc2Cl)cc1 (centres undefined) | 11.5%
6 | CCC(=C/c1sc2ccc3ccccc3c2[n+]1C)/C=C1\Sc2ccc3ccccc3c2N1C | 77.8% (active)
7 | C/C(CC(=O)NCc1ccc(Cl)cc1)=N\NC(=O)COc1ccc(C)cc1Br | 40.1%
8 | C[C@@H]1C[C@@H]2O[C@H]2/C=C\C=C\C(=O)Cc2c(Cl)c(O)cc(O)c2C(=O)O1 | 71.8% (active)
9 | COC(=O)C1CCN(CC(N)=O)CC1 | -7.19%
10 | CCOC(=O)CN/C=C(\C#N)c1ccc(F)cc1 | 19.8%
11 | COc1ccc2nc(N3CCN(C(=O)c4ccc([N+](=O)[O-])o4)CC3)sc2c1 | 67.3% (active)
12 | O=C(NCCc1ccc(C(F)(F)F)cc1)c1ccc2c(c1)OCO2 | -3.11%
13 | CCC1SC(CC)C(=O)N(CC(=O)NC2CCCCC2)C1=O (centres undefined) | 13.1%
14 | CCOc1ccc(NC(=S)N2CCC(N(C)CC3CCCO3)CC2)cc1 (centres undefined) | -2.52%
15 | Cc1cc(F)ccc1NC(=S)NCCc1ccccc1 | 7.66%
16 | Cc1cccc(C=CC(=O)c2ccc(Cl)cc2)c1 | -37.5%
17 | CN(C)CC(O)COc1ccc(C(C)(C)c2ccc(OCC(O)CN(C)C)cc2)cc1 (centres undefined) | 65.7% (active)
18 | Cc1cccc(-c2nc3ccc(C(=O)NCCN4CCN(C)CC4)cc3nc2-c2cccc(C)c2)c1 | 69.1% (active)
19 | Cc1cccc(NC(=O)c2nc[nH]c2C(=O)NCC(=O)OCc2ccccc2)c1 | -4.1%
20 | CC(=O)N1CC[n+]2c(-c3ccc([N+](=O)[O-])cc3)csc21 | -4.65%
21 | CCOc1cc(N2CCOCC2)c(OCC)cc1NC(=O)COc1cccc(Cl)c1 | 0.482%
22 | O=C(CCCCCCCC(=O)N1CCCCC1)N1CCCCC1 | 0.359%
23 | CCN(CC)CCCC(C)n1c2nc(=O)[nH]c(=O)c-2nc2cc(Cl)ccc21 (centres undefined) | 83.3% (active)

Row | SMILES | inhibition
24 | CCCN(CCC)S(=O)(=O)c1cc2c(cc1Br)CCN2C(=O)CC | 0.177%
25 | COC(=O)Cn1nc(-c2ccccc2)c2cc(Cl)ccc21 | -4.99%
26 | Cc1oc2c(C)c3oc(=O)c(CC(=O)N[C@@H](CC(C)C)C(=O)N[C@@H](Cc4ccccc4)C(=O)O)c(C)c3cc2c1C | 9.54%
27 | C#CCOCCOCCOCCNc1nc(N2CCN(C(=O)CCCCCCCCCCNC(=O)[C@H](CCCCN)n3cc(C)nn3)CC2)nc(N2CCN(C(=O)CCCCCCCCCCNC(=O)[C@H](CO)n3cc(CCCSC)nn3)CC2)n1 | 47.5%
28 | Cc1n[nH]c(=O)c2c1nnn2Cc1ccc(F)cc1 | 0.048%
29 | O=c1[nH]c(=S)[nH]c(O)c1/C=C1\C=Nc2ccccc21 | 65.4% (active)
30 | CC(C)OCCCNC(=O)CN1C(=O)/C(=C/c2ccccc2F)Oc2ccccc21 | 8.17%
31 | Cc1c(Cl)c([N+](=O)[O-])nn1Cc1ccc(C(=O)N/N=C\c2cc(Cl)ccc2O)o1 | 65.8% (active)
32 | CSc1ccccc1NC(=O)C(C)N1C(=O)c2ccccc2S1(=O)=O (centres undefined) | 0.029%
33 | CC1CCN(Cc2nc3c(c(=O)n(C)c(=O)n3C)n2CCc2ccccc2)CC1 | -2.78%
34 | O=C(C[C@H]1C/C=C\C[C@@H](NC(=O)OCC2c3ccccc3-c3ccccc32)C(=O)O[C@@H](c2ccccc2)CNC1=O)N[C@H](CO)Cc1ccccc1 | 86.8% (active)
35 | CCc1nn(-c2cc(Oc3cccc4ccccc34)nc(-c3ccccc3)n2)c(N)c1C#N | 86.1% (active)
36 | Cc1[nH]c2c(C(=O)N3CCCC(CCC(=O)NCc4ccccc4F)C3)cccc2c1C (centres undefined) | -16%
37 | COc1ccc2c(c1OC)C(=O)OC2Nc1nc(-c2ccccc2)cs1 (centres undefined) | 68.6% (active)
38 | O=C(CN1CCN(c2ncccn2)CC1)Nc1ccccc1C(F)(F)F | 18.5%
39 | FC(F)(F)c1cccc(Cc2noc(CN3CCC(N4CCCCC4)CC3)n2)c1 | 1.26%
40 | O=C1/C(=C\c2ccc([N+](=O)[O-])cc2)CS(=O)(=O)C/C1=C/c1ccc([N+](=O)[O-])cc1 | 106% (active)
41 | O=C(NCC(=O)N1CCCCCCC1)c1ccccc1Cl | -25.1%
42 | COc1cccc2sc(N(CCCN(C)C)C(=O)C(c3ccccc3)c3ccccc3)nc12 | 71.9% (active)
43 | COc1ccccc1NC(=O)CCC(=O)N1CC(C)Oc2ccc(C)cc21 (centres undefined) | -0.622%
44 | O=c1[nH]c2cccnc2n(CCNc2ncc(C(F)(F)F)cc2Cl)c1=O | -3.01%
45 | Cc1ccc(SCC(=O)NC(=O)NCc2ccco2)c(C)c1 | 9.21%
46 | COc1cc2c(cc1O)C(SC)=NC(C)(C)C2 | 73.8% (active)

Row | SMILES | inhibition
47 | CC1CN(C(=O)CCC(=O)NCc2cccnc2)c2ccccc2O1 (centres undefined) | -4.62%
48 | O=C(O)c1cc(S(=O)(=O)N(Cc2ccccc2)c2cccc(C(F)(F)F)c2)ccc1Cl | 11.3%
49 | Cc1cc(C)n(CC(O)COc2ccc(C(C)(C)C)cc2)n1 (centres undefined) | -18.8%
50 | COc1ccc(NC(=O)C(=O)NCC(=O)Nc2cccc(C(F)(F)F)c2)cc1 | 3.29%
51 | CCN(CC(=O)Nc1c(F)cccc1F)C(=O)Cc1cccs1 | -11.1%
52 | Cc1ccc(NC(=O)/C(=C/c2ccc([N+](=O)[O-])cc2)NC(=O)c2ccccc2)cc1 | 8.59%
53 | Cc1ccc(Cl)cc1N1CCN(C(=O)c2cccc3c(=O)c(C)c(-c4ccccc4)oc23)CC1 | 9.36%
54 | C=C(C)C(=O)Nc1cccc(C2=NOC3(C2)C[C@H](C(N)=O)N(C(=O)C(c2ccccc2)c2ccccc2)C3)c1 (some centres undefined) | 0.48%
55 | O=C(NN=Cc1ccccc1)c1ccccc1 | -52.5%
56 | COc1ccc(CNCCCn2cnc3c(OCc4ccccc4)ncnc32)cc1 | -4.78%
57 | CCN(CC)S(=O)(=O)c1cc(C(=O)Nc2cc(S(=O)(=O)N3CCOCC3)ccc2N2CCCC2)ccc1F | 6.91%
58 | CC(C)Nc1nnc(SC(C)C(=O)N(C)C2CCCCC2)s1 (centres undefined) | 3.93%
59 | O=C(CN1CCc2ccccc2C1)Nc1cccc(S(=O)(=O)N2CCOCC2)c1 | 4.73%
60 | CC1CCN(C(=O)c2cccc(S(=O)(=O)N3CCCc4ccccc43)c2)CC1 | 7.39%
61 | Cc1cc(=O)[nH]c2nnnn12 | -4.79%
62 | CN1c2ccc(C=O)c3c(C=O)ccc(c23)N(C)C1(C)C | 96.4% (active)
63 | C/C=N/N(c1ccccc1)c1ccccc1 | 2.93%
64 | CCOc1ccc(NC(=O)CCC(=O)N/N=C/c2ccc([N+](=O)[O-])s2)cc1 | 62.8% (active)
65 | CCOC(=O)c1ccc(NC(=O)c2c(N)n(C)c(=O)[nH]c2=O)cc1 | -48.3%
66 | O=C(NNC(=O)c1ccc(-n2cncn2)c([N+](=O)[O-])c1)c1ccccc1 | -1.1%
67 | Fc1ccccc1/C=N/Nc1cc(N2CCCCC2)ncn1 | -35%
68 | CCCOc1cccc(C(=O)Nc2nnn(CCC)n2)c1 | -31.2%
69 | COc1cc(OC)cc(-c2c(-c3cccs3)c3cc(-c4ccc(OC)cc4F)ccc3n2C)c1 | 13.6%

Row | SMILES | inhibition
70 | CCOC(=O)c1c(C)[nH]c2c1-c1ccccc1C(=O)C2=O | 106% (active)
71 | Cc1ccc(S(=O)(=O)CC(=O)Nc2nnc(C)s2)cc1 | 7.41%
72 | O=C(N/N=C\c1ccc(Br)cc1)c1ccc(Cn2cccn2)o1 | -24.2%
73 | COCC(=O)Nc1c(C(=O)N2CCCC2)oc2ccccc12 | -5.06%
74 | O=C(NCC1(N2CCCCC2)CCCCC1)c1cccc(S(=O)(=O)Nc2ccccc2Cl)c1 | -26.7%
75 | COc1ccc(C(=O)Nc2ccccc2C(=O)N2CCN(c3ccccc3)CC2)cc1 | -1.5%
76 | Cc1ccc(C(=O)/C=C/c2c(C)nn(-c3ccccc3)c2Cl)cc1 | -34.6%
77 | O=C(O)CN1c2cccc3cccc(c23)S1(=O)=O | 13.3%
78 | COc1ccc(S(=O)(=O)/N=C2\C=C(NS(=O)(=O)c3ccccc3)C(=O)c3ccccc32)cc1 | 12.7%
79 | CCOC(=O)C(CO)NC(=O)C1(NC(C)=O)CCCC1 (centres undefined) | -14.8%
80 | COc1ccc(OC)c(Cc2cnc3nc(N)nc(N)c3c2C)c1 | 8.03%
81 | COc1ccc(S(=O)(=O)N2CCOCC2)cc1NC(=O)Cc1coc2cc(C)ccc12 | 5.65%
82 | COc1ccc(C(=O)NCC(c2ccco2)N2CCc3ccccc32)cc1OC (centres undefined) | 5.95%
83 | O=C(CC1Sc2ccccc2NC1=O)NNc1ccc(Cl)c(Cl)c1 (centres undefined) | -0.562%
84 | COC(=O)C1CC2=C(CC(C)(C)CC2=O)N(c2ccccc2)C1=O (centres undefined) | -6.85%
85 | CC(=O)N(OCc1ccc(OC(C)C)c(Cl)c1)C(C)=O | -2.52%
86 | Cc1nc(N)nc(Cl)c1CCC1OCCO1 | -7.11%
87 | CCN(CC)S(=O)(=O)c1cccc(NC(=O)c2ccc(S(=O)(=O)N3CCCC3)cc2)c1 | 11%
88 | Cc1ccc(CN2CCN(c3ncccn3)CC2)c(C)c1 | 4.53%
89 | COc1ccc(NC(=O)COC(=O)c2ccncc2)c(OC)c1 | -6.34%
